Assay outcomes (PubChem)
Compounds with a hit are over-represented: about 3.4% of the library has one in this group of screens.
EWS-Fli inh: EWS/Fli-driven NR0B1 reporter inhibitors, primary screen, A673 cells, NR0B1 luciferase, luminescence, MLPCN library; 0.67% of 350,000 active; inhibition, % at 12.6 µM; AID 651661, 2012; viability-normalised;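 active means mean inhibition of at least 50% after viability correction, with every replicate also passing that limit; inconclusive means mean reaches 50% but only one of two replicates passes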;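 further: firefly luciferase signal divided by Alamar Blue viability fluorescence both relative to DMSO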
PGC1a acetyl inh: inhibitors of PGC1a acetylation signal, primary screen, cell-based, U2OS, AlphaScreen, inhibitor mode; inhibition, % at 15.6 µM; AlphaScreen anti-acetyl-lysine; with virally co-expressed GCN5 acetyltransferase; AID 651687, 2012; 0.17% of 350,000 active;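 active means every replicate shows inhibition of at least 40%; inconclusive means mean inhibition at least 40% but some replicate below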;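 further: 0% = neutral control wells and 100% = positive control wells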
LGR2 antag: inhibitors of bursicon-induced LGR2 CRE-luciferase signal, primary screen, cell-based, HEK293, CRE-luciferase reporter, bursicon stimulation; Drosophila bursicon receptor LGR2 (rickets); AID 720647, 2013; 0.35% of 380,000 active; bursicon-stimulated, 4 h; inhibition, % at 9.99 µM;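 active means drop in luminescence signal, shown as inhibition above about 50% in the replicate tests, limit read from the data, passing the limit was not always enough; inconclusive means probably only some replicates passing the limit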;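 further: agonist challenge used bursicon conditioned medium at about half maximal strength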
PAX8 reporter: inhibitors of PAX8-driven TPO luciferase reporter, primary screen, RMG-I cells, single concentration; SteadyGlo, 24 h; inhibition, % at 12.6 µM; 1.2% of 360,000 active;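 active means mean replicate inhibition at least 60% with every replicate also reaching 60%; inconclusive means only one of the two criteria is met; inactive means mean below 60% and not all replicates reaching 60%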;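 further: luciferase light reporting Pax8 driven TPO promoter activity; plate controls were median of neutral control wells for no effect and mitoxantrone controls for full effect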
Ecoli rRNA inh: reduced GFP signal of wild-type E. coli, primary screen, bacterial rRNA inhibitor project, GFP/RFP fluorescence, OD600, single point; AID 720706, 2013; 1.6% of 350,000 active; GFP signal change (wild-type ribosome), % (concentration not given with the values); E. coli WT GFP vs humanized-ribosome RFP mutants, 24 h; stronger effect = lower value; DMSO median 0, no signal -100;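 active means significant combined selectivity score with lowered wild-type GFP, culture density cut under 30%, mutant RFP and density less affected; inactive means any of these conditions unmet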
SIRT5 block: SIRT5 desuccinylase inhibitors, primary screen, biochemical, fluorescence imaging, single point, set 5; 1.1% of 330,000 active; inhibition, % at 15 µM; NAD-dependent protein deacylase sirtuin-5, mitochondrial (Homo sapiens), Q9NXA8; Purified SirT5, succinyl-peptide AMC, trypsin-coupled fluorescence; in the data active means inhibition above about 15%; inconclusive means no clear call, values can overlap the other calls
Target sequence (Q9NXA8 whole entry, looked up): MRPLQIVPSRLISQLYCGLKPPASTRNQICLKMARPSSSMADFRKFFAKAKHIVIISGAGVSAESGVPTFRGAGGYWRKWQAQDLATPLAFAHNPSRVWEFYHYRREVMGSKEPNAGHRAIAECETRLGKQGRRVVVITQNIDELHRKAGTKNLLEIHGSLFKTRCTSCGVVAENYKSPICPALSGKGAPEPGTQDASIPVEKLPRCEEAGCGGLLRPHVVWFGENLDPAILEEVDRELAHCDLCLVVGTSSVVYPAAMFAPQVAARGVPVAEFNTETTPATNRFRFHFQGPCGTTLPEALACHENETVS
AID977621: growth inhibition of wild-type GFP E. coli, dose response, H69 mutant RFP, cherry-pick. shares compounds with Ecoli rRNA inh. E. coli wild-type GFP strain growth, fluorescence, 24 h. activity change, negative = inhibition at 50 µM. 1,900 tested, under 10 active. AID 977621, 2014;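 active means Wild-type ribosome reporter drop at least double the humanized mutant ribosome reporter drop, growth loss under a set limit; inconclusive means no clear call, values can overlap the other calls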;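 further: wild-type GFP and H69 mutant RFP strains grown together 50/50 in each well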
AID977628: E. coli growth inhibition, wild-type GFP versus h24 humanized RFP strain, dose response, h24 mutant RFP vs wild-type GFP, cherry-pick; shares compounds with Ecoli rRNA inh; E. coli WT GFP strain growth, fluorescence, 24 h; activity change, negative = inhibition at 50 µM; 1,900 tested, under 10 active;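 active means compound lowering the normal-ribosome reporter at least twice as much as the humanized-ribosome reporter, growth loss under a set limit; inconclusive means no clear call, values can overlap the other calls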;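 further: wild-type GFP and h24 humanized RFP strains co-cultured 1 to 1 per well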
Active calls of the source: *; ? = inconclusive; . = no result given.

SMILES	EWS-Fli inh	PGC1a acetyl inh	LGR2 antag	PAX8 reporter	Ecoli rRNA inh	SIRT5 block	AID977621	AID977628
CC(C)CN(C(=O)c1ccco1)c1nc2ccccc2s1	-30	.	-18	-20	-19*	-4	.	?
COc1ccc(Cc2nnc(Nc3ccc(C)cc3)o2)cc1OC	9	4	-26	-42	-19*	-3	.	-14
CC(=O)N(C)C[C@H]1Oc2ccccc2C(=O)N(C)C[C@@H]1C	.	.	.	.	0	.	.	.
COc1ccccc1C(=O)NCC(=O)OCC(=O)Nc1cccc(S(=O)(=O)N(C)C)c1	4	7	3	8	-51	-5	.	.
CS(=O)(=O)c1ccc(C(=O)OCC(=O)N2CCOCC2)cc1[N+](=O)[O-]	-6	.	10	-1	3	.	.	.
COc1ccc(-c2csc(N)n2)cc1F	-44	2	-35	-111	-17*	6	-5.9	-3.1
CC1(C(=O)NS(=O)(=O)c2cccc(Cl)c2)CCN1C(=O)C1(c2ccc(Cl)cc2)CCC1 (centres undefined)	0	4	5	-4	-16*	0	-15	.
C[C@@H]1CN([C@H](C)CO)C(=O)c2cc(NC(=O)CCCCCC(=O)Nc3ccccc3N)ccc2O[C@@H]1CN(C)S(=O)(=O)c1ccccc1	1	-2	2	29	-2	.	.	.
CS(=O)(=O)N1[C@@H]2Cn3c(ccc(C4=CCCC4)c3=O)[C@H]1[C@@H](C(=O)N1CCCCC1)[C@@H]2CO	-3	.	0	-5	2	-23	.	.
CCN(C(=O)COC(=O)c1cn(-c2ccccc2)nc1-c1ccccc1)C1CCS(=O)(=O)C1 (centres undefined)	-6	-2	-8	-5	-39*	1	-24	-12
O=C(c1cc(S(=O)(=O)N2CCOCC2)ccc1Cl)N1CCc2ccccc2C1	7	5	-7	30	-20*	-1	-12	-9.1
O=C(c1ccc2c3c(cccc13)CC2)N1CCN(c2ncccn2)CC1	4	-13	-6	.	-28*	-3	-12	-6.3
Cc1ccc(S(=O)(=O)N/N=C/c2ccc(O)cc2O)cc1[N+](=O)[O-]	-5	-5	-50	-32	3	0	.	.
CCCNC(=O)N[C@H]1CC[C@H](CC(=O)NC2CCCCC2)O[C@H]1CO	-3	-3	7	-1	2	-5	.	.
O=C1NC(CCc2ccccc2)C(=O)N1Cc1cccc2ccccc12 (centres undefined)	-6	.	-2	-7	-21*	1	-1.7	.
CN(Cc1ccc(F)cc1)Cc1nc(CCc2ccccc2)no1	-5	3	7	-3	-19*	0	.	?
C/C(=C/c1ccccc1)C(=O)N1CCC(C)CC1	-18	-25	-2	-29	-1	3	.	.
Cn1cnc([N+](=O)[O-])c1Oc1ccccc1	19	.	10	-17	-37*	-1	2.5	-2.1
O=C(NCc1ccco1)c1ccc2ccccc2n1	-3	-13	-40	-14	-14*	-1	-15	?
O=C1c2ccccc2CSc2c(O)cccc21	-13	-4	-3	34	-31*	-1	-10	-11
O=C(C[C@@H]1CC[C@@H](NC(=O)Nc2ccc(F)cc2)[C@@H](CO)O1)NCc1ccccn1	1	-7	1	-15	2	8	.	.
CCOC(=O)Cc1csc(NC(=O)COc2ccc(C)cc2)n1	-3	.	19	14	-8	0	.	.
O=S(=O)(c1ccccc1)N1CCN(Cc2ccccc2C(F)(F)F)CC1	.	-7	.	15	.	.	.	.
O=C(N[C@H]1CC1c1ccccc1)c1ccc([N+](=O)[O-])cc1 (some centres undefined)	-94	.	-3	-130	-28*	-3	?	-7.8
CCC(=O)N1CC(=O)N2[C@H](CO)[C@@H](c3ccc(C#CCC(C)C)cc3)[C@H]2C1	-4	1	-6	-9	4	-5	.	.
SMILES	EWS-Fli inh	PGC1a acetyl inh	LGR2 antag	PAX8 reporter	Ecoli rRNA inh	SIRT5 block	AID977621	AID977628
C[C@@H]1CN([C@@H](C)CO)S(=O)(=O)c2ccc(C#CC3CCCC3)cc2O[C@@H]1CN(C)C(=O)c1cccc(F)c1	20	-4	4	.	1	.	.	.
CCCC#Cc1ccc([C@H]2[C@@H](CO)N3C(=O)CN(C(=O)CN4CCOCC4)C[C@H]23)cc1	-15	2	18	.	3	-2	.	.
CCCN1C/C(=C/c2cccc([N+](=O)[O-])c2)C(=O)/C(=C/c2cccc([N+](=O)[O-])c2)C1	.	-3	45	.	.	.	.	.
Cc1cccc(-c2nsc(SCC(=O)NCC3CCCO3)n2)c1 (centres undefined)	-13	.	-22	-24	-22*	-3	-3.1	1.9
COCc1cn(CC[C@@H]2CC[C@H](NC(=O)Nc3ccc(OC)cc3)[C@@H](CO)O2)nn1	2	2	-9	-22	3	2	.	.
CCOc1ccc(NC(=O)COC(=O)C2CC2C)cc1 (centres undefined)	-19	13	-63	-66	13	-4	.	.
O=C(C[C@H]1CC[C@H](NS(=O)(=O)c2ccccc2)[C@@H](CO)O1)NCc1ccncn1	12	7	-1	3	2	1	.	.
CC=Cc1ccc2n(c1=O)C[C@@H]1[C@@H](CO)[C@H](C(=O)NCCC)[C@H]2N1C(=O)c1ccncc1 (mixture of isomers)	47	0	15	.	2	1	.	.
COC(=O)C[C@H]1C[C@@H]2c3cc(NC(=O)Nc4ccc(C(F)(F)F)cc4)ccc3O[C@@H]2[C@H](CO)O1	4	5	-15	-6	-25*	1	.	?
O=C(O)CCN(Cc1ccccc1)S(=O)(=O)c1ccccc1Cl	-8	2	17	-4	-20*	-4	-5.7	.
O=C1NCCOCn2nncc2CC[C@H]1Cc1ccc(Cl)cc1	.	.	.	.	2	.	.	.
CN(C)S(=O)(=O)c1cccc(C(=O)OCC(=O)c2ccc3c(c2)NC(=O)CO3)c1	4	4	-7	.	-27*	-8	-9.3	-9.2
CN(C)C(CNS(=O)(=O)c1cc([N+](=O)[O-])ccc1Cl)c1ccco1 (centres undefined)	13	.	21	8	-2.3*	.	.	-12
